The record followed here is PubChem BioAssay (NCI).

Compounds without any hit were thinned out: in the full panel of roughly 79,000, 15% have a hit. Calls of active or inactive are those of the source. Cut-off read from the data, not from the text of the source: active = growth inhibition above about 70%; inactive = the rest.

The first assay in a line: NCI Yeast Anticancer Drug Screen. Data for the mlh1 strain (AID 171).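 Note: 0% = growth of vehicle-treated control cultures of the same strain.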 The settings on record: S. cerevisiae mlh1 strain growth inhibition; at 1.2 µM; active compounds read high. The method, boiled down: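 Read-out: growth inhibition versus vehicle controls. Strain: engineered yeast with a defined DNA repair or cell cycle defect, compound-treated.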
As to `Oc1cccc2c(Cl)ccnc12`, the growth inhibition is 27% (inactive).

Turning to `O=C1C=CC(=C(c2ccccc2)c2ccccc2)c2ccccc21`, the growth inhibition is 2% (inactive).

Consider `S=C(S)NN1CCOCC1`, for which the growth inhibition was 63% (inactive).

Still in this assay, the particulars now being: S. cerevisiae mlh1 strain growth inhibition; at 3.7 µM; active compounds read high.
For `C/C(=N\NC(=S)SCc1ccccc1)c1ccccn1`, the growth inhibition is 24% (inactive).

In the case of `CN(C)c1ccc(Sc2ccc3nc(N)nc(N)c3c2)cc1`, the growth inhibition was -8% (inactive). Same read-out and setting: the result for `CC(=O)OCCOCNC(=S)N/N=C(\C)c1cnccn1` reads -4% (inactive); that for `COc1ccc(C2c3cc4c(cc3OC(C)(O)C2C)OCO4)c(OC)c1` (stereo not given), 2% (inactive); that for `COc1cc(C2SCC(=O)N2c2ccc(-c3ccc(-n4c(-c5ccccc5)nc5ccccc5c4=O)cc3)cc2)cc(OC)c1OC` (stereo not given), 0% (inactive). Same read-out and setting: to `COc1ccc(Br)c(C(=O)Sc2nnnn2-c2cccc(Cl)c2)c1` belongs -21% (inactive).

As for `O=C(NNc1ccnc2cc(Cl)ccc12)/C(=C\c1ccccc1Cl)NC(=O)c1ccccc1`, the growth inhibition is 0% (inactive). On the same count and under the same terms, the result for `CSC(=S)Nc1cccc(C)n1` reads -40% (inactive). Regarding `O=C(/C=C\c1ccc(Cl)cc1Cl)c1cccs1`, the growth inhibition was 0% (inactive). On the same count and under the same terms, the result for `COc1ccc(-c2cn(-c3ccc(I)cc3)c3ncnc(N)c23)cc1` reads -5% (inactive); that for `CN(C)c1ccc(C(C#N)=C(C#N)C#N)cc1`, -6% (inactive). On to `COc1cc(/C=C2\CCc3ccccc3C2=O)cc(OC)c1OC`, for which the growth inhibition is -7% (inactive). On to `CC(C)/C(Cl)=N\OC(=O)Nc1cccc(Cl)c1`, for which the growth inhibition is -7% (inactive).

Take `CC1(C)[C@@H]2CC[C@]1(C)[C@H](OC(=O)CSC#N)C2`: the growth inhibition was 9% (inactive). Still for that read-out and setting: the result for `NNC(=O)CCc1ccc2ccc3ccccc3c2c1` reads 3% (inactive). With `COc1ccc(/C(C)=N/OC(=O)c2c(-c3ccccc3Cl)noc2C)cc1CN1CCOCC1`, the growth inhibition is -16% (inactive). In the case of `C=CC(C)(O)CCC1C(=C)C(O)CC2C(C)(C)CCCC12C` (stereo not given), the growth inhibition is -12% (inactive). On the same count and under the same terms, the result for `S=C(Nc1ccc(Cl)c(Cl)c1)SCc1ccc2c(c1)OCO2` reads 66% (inactive); that for `COc1cc(C2C3=C(COC3=O)Oc3cc4c(cc32)OCO4)ccc1O` (stereo not given), -5% (inactive); that for `S=C(Nc1ccc(Cl)cc1)SC1CCCCC1`, 19% (inactive).

In the case of `Nc1nc(-c2cccnc2)cc(-c2cc(-c3cccnc3)nc(N)n2)n1`, the growth inhibition is -1% (inactive). On the same count and under the same terms, to `c1ccc(-c2nc3cccnc3s2)cc1` belongs 13% (inactive); to `O=[N+]([O-])c1cc(CCl)ccc1CCl`, 13% (inactive).

Turning to `COc1ccc(/C=C2\SC(=S)N(/C=C/c3nc4ccccc4[nH]c3=O)C2=O)cc1OC`, the growth inhibition is 5% (inactive). The same measure, in the same setting: the result for `CCCN(CCC)CC(O)c1cc(-c2ccc(Cl)cc2)nc2c(C)c(Cl)ccc12` (stereo not given) reads -2% (inactive). Still for that read-out and setting: the result for `O=C(Nc1ccccc1)OCCc1ccc(Cl)c(Cl)c1` reads 2% (inactive); that for `CC(O)C(O)C(O)C(/C=N\Nc1ccccc1)=N/Nc1ccccc1` (stereo not given), 4% (inactive); that for `C#CCCCc1ccccc1`, -22% (inactive).

`CC(=O)Cc1ccc[cH-]1.[Fe+2].c1cc[cH-]c1`: the growth inhibition was -3% (inactive). In the case of `Cc1cc(I)ccc1N`, the growth inhibition is 13% (inactive). Still for that read-out and setting: to `FC(F)(F)c1cc(NC(=S)N2c3ccccc3-n3cccc3C2c2cccnc2)cc(C(F)(F)F)c1` (stereo not given) belongs -1% (inactive); to `CC(C)(CN1CCCCC1)C(=O)CC(SCCS(=O)(=O)O)c1ccc(Br)cc1` (stereo not given), 6% (inactive). With `C[Si](C)(C)CNC(=O)OCc1ccccc1`, the growth inhibition is -7% (inactive).

Consider `CC(C(=O)N1C(=O)N(C(=O)[C@H](C)C(O)c2ccccc2)[C@H](c2ccccc2)[C@H]1c1ccccc1)[C@@H](O)c1ccccc1` (stereo not given in full), for which the growth inhibition was -4% (inactive). The same measure, in the same setting: the result for `Oc1cccc2c(Cl)ccnc12` reads 99% (active). The same measure, in the same setting: to `O=C1C=CC(=C(c2ccccc2)c2ccccc2)c2ccccc21` belongs 0% (inactive); to `S=C(S)NN1CCOCC1`, 30% (inactive).
